Assay results as given in PubChem BioAssay AID1839 (Johns Hopkins Ion Channel Center, 2009).
The campaign covered roughly 2,400 compounds. About 220 (9.2%) were called active.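 The calls were made as follows: active = signal change above the mean of dofetilide-free buffer controls plus 3 SD, so a positive margin; inactive = the rest.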 The full list was thinned out, with actives kept by preference.

assay: thallium signal changes without hERG – cell-based, CHO-K1 parental line, FluxOR thallium flux, counter-screen for hERG block protection project, confirmation (AID 1839); details: CHO-K1 parental cells, FluxOR thallium flux fluorescence; at 10 µM;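 also: compounds applied alone with no dofetilide to cells lacking hERG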

Row | Compound | signal change vs control minus 3*SD hit threshold (margin above threshold, higher = more increase)
1 | O=C(CCn1c(=S)[nH]c2cc3c(cc2c1=O)OCO3)NCc1ccc(Cl)cc1 | -22.3% (inactive)
2 | O=C(NC(=S)Nc1ccc(N2CCCCC2)cc1)c1ccco1 | 9.4% (active)
3 | CCOc1ccc(C(=O)NC(=S)N(Cc2ccccc2)Cc2ccccc2)cc1 | -15.4% (inactive)
4 | CCOc1ccc(-c2c(=O)n(O)c3ccccc3[n+]2[O-])cc1 | 19.7% (active)
5 | COc1ccc(NC(=O)c2ccc(COCC(F)(F)C(F)F)cc2)cc1 | -40.3% (inactive)
6 | CCn1c(=S)[nH]c2sc3c(c2c1=O)CCCCC3 | 37.1% (active)
7 | CCCCSc1nnc(CCC)n1N | -30.7% (inactive)
8 | Cc1cc2[nH]c(=O)c(=O)[nH]c2cc1S(=O)(=O)N1CCN(c2cccc(C)c2C)CC1 | -25% (inactive)
9 | O=c1c2ccccc2nc(-c2cccc(Cl)c2)n1O | 0.8% (active)
10 | Cc1cccc(/C=C2/S/C(=N/N=C3\CC4CCC3(C)C4(C)C)NC2=O)c1 (centres undefined) | -12.4% (inactive)
11 | CCn1c(O)c(N=NC2=NC(=O)CS2)c2ccccc21 | -27% (inactive)
12 | CCOC(=O)C1=NN(C(=O)c2ccc(OC)cc2)C(O)(c2ccc(Cl)cc2)C1 (centres undefined) | 14.4% (active)
13 | Cc1nn(CCC(=O)NNC(=S)Nc2ccc(F)cc2)c(C)c1[N+](=O)[O-] | -35.8% (inactive)
14 | CCC1(C(=O)O)NC(c2cc(OC)ccc2O)C2C(=O)N(Cc3ccccc3)C(=O)C21 (centres undefined) | -29.6% (inactive)
15 | Cn1c(=O)c2sc3c(c2n(CC(=O)Nc2ccccc2)c1=O)COC(C)(C)C3 | -33% (inactive)
16 | Cc1nnc(NC(=O)C2CCCN(S(=O)(=O)c3ccccc3C(F)(F)F)C2)s1 (centres undefined) | -12.2% (inactive)
17 | Cc1cccc(NC(=S)NC(=O)c2ccc(Br)o2)c1C | -13.6% (inactive)
18 | O=C(O)c1cc(NN=C2c3ccccc3-c3ccccc32)ccc1Cl | 3.2% (active)
19 | O=C(Nc1ncc(Br)s1)C(Cc1ccccc1)n1cccc1 (centres undefined) | 6.9% (active)
20 | CC12CCC(C(=O)OC3CCCCC3)(OC1=O)C2(C)C (centres undefined) | -36.3% (inactive)
21 | CCOc1ccc(N)c(SSc2cc(OCC)ccc2N)c1 | -32.6% (inactive)
22 | CSc1nc(-c2ccccc2)[nH]c(=S)c1C(C)=O | 34.8% (active)
23 | S=C(NCCc1ccccc1)N/N=C/c1c(Cl)cccc1Cl | -34.7% (inactive)
24 | CCc1ccc(C(C)NC(=O)c2ccc(F)cc2)cc1 (centres undefined) | -6.8% (inactive)
25 | COc1ccc(C(=O)CC(=O)C(=O)Nc2ccccc2Cl)cc1 | 10.1% (active)

Row | Compound | signal change vs control minus 3*SD hit threshold (margin above threshold, higher = more increase)
26 | COc1cc(C(=O)Nc2ccc(O)cc2C(=O)O)ccc1OC(C)=O | -19.9% (inactive)
27 | CCOC(=O)c1cccc(C(=O)Nc2nc3ccc(OC)cc3s2)n1 | -31.4% (inactive)
28 | COc1cccc(/C=N/n2c(SC)nnc2-c2ccccc2)c1O | -24.3% (inactive)
29 | O=C(NCC1CCCO1)c1ccc2c(=O)n(Cc3ccco3)c(SCC(=O)N3CCCC3)nc2c1 (centres undefined) | -14.7% (inactive)
30 | CC(C)(C)NC(=O)C(=O)NNC(=O)c1ccccc1 | -23.3% (inactive)
31 | CC(=O)Nc1ccc(S(=O)(=O)NC2(C(F)(F)F)C(=O)Nc3c2c(=O)[nH]c(=O)n3C)cc1 (centres undefined) | -24.3% (inactive)
32 | O=C1N2CCSC2=NC1(NS(=O)(=O)c1ccccc1)C(F)(F)F (centres undefined) | -19% (inactive)
33 | C=CCN(CC=C)C(=S)NC(=O)c1ccc(C)c(Br)c1 | 48.9% (active)
34 | CNC(=S)N/N=C/c1cc(Br)cc(Br)c1O | -14.8% (inactive)
35 | Cc1ccc(Nc2nc(C)cs2)cc1 | -10.7% (inactive)
36 | CCCc1cc(C(=O)NNC(=S)Nc2cccc(C)c2)cs1 | -32.4% (inactive)
37 | O=C(COc1coc(CN2CCc3ccccc3C2)cc1=O)Nc1cccc(Cl)c1 | -31.3% (inactive)
38 | COc1ccc(OC(=O)Cc2cccc3ccccc23)cc1 | -30.2% (inactive)
39 | CCCCNC(=S)NNC(=O)c1ccc2c(c1)OCO2 | -29.2% (inactive)
40 | O=C(O)c1ccccc1NC(=O)c1cc2ccccc2oc1=O | -21.3% (inactive)
41 | Cc1ccc(C(=O)n2c(-c3ccccc3)cnc2SCC(=O)Nc2ccc(C)cc2C)cc1 | -8.7% (inactive)
42 | Cc1c(-c2ccn[nH]2)cc(NC(=O)c2ccc(Cl)cc2)c(=O)n1N | -40% (inactive)
43 | CC(C)OC(=O)c1c2nc3ccccc3nc2n2c1[nH]c(=O)c1ccccc12 | 29.4% (active)
44 | Cn1cc([N+](=O)[O-])c(C(=O)N/N=C\c2c[nH]c3ccccc23)n1 | -27% (inactive)
45 | S=C(Nc1ccc(Cl)cc1)c1nc2ccccc2s1 | 10.2% (active)
46 | Cn1nc(C(F)(F)F)c(-c2ccc(Br)cc2)c1NC(=O)c1cccnc1 | -37.7% (inactive)
47 | Cc1ccc2[nH]c(C(=O)O)c(-c3ccccc3)c2c1 | -18.6% (inactive)
48 | COc1ccc(C(=O)NC(=S)N2CCC(C)CC2)cc1Br | -12.4% (inactive)
49 | Cc1noc(C)c1CSc1ncnc2sc3c(c12)CCCCC3 | -14.1% (inactive)
